# Data: PubChem BioAssay (NCI)
# Several values for one entry are separate records, joined by “and”; a condition that tells them apart may be missing. Equal values may be shown once. About 83,000 compounds went through this panel and 20% of them were active in at least one assay; those are over-represented in the sample as a whole.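 Single-dose data. Exposure time 48 hours. Values below 10 considered active.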 A number with no mark means an inactive call. Activity calls are given as the source filed them.
# Test system: HOP-92 NSCLC
# Assay: NCI-60 one-dose screen, 48 h (100 = growth as untreated, 0 = no growth, -100 = all killed)
# Conditions: 10 µM unless noted
row,Structure (SMILES),growth
1,O=C(NN1C(=O)/C(=C/C=C/c2ccc([N+](=O)[O-])o2)SC1=S)c1ccc([N+](=O)[O-])cc1,-84.2% (active)
2,CN1C(=O)/C(=C/c2ccco2)S/C1=N/c1nccs1,114%
3,N#C/C(=C/c1ccc([N+](=O)[O-])cc1)c1nnc(NC(=O)c2ccc(-n3c(=O)[nH]c4ccccc4c3=O)cc2)s1,101%
4,O=C(CSc1nnc(-c2ccc(-c3nc4ccc(Cl)cc4[nH]3)cc2)o1)Nc1ccccc1,2.36% (active)
5,Cc1cccc(NCC(=O)N2CCN(c3ncnc4c3cnn4-c3ccccc3)CC2)c1,50.6%
6,O=C(N/N=C/c1ccc(Br)o1)c1[nH]c2ccc(Br)cc2c1-c1ccccc1,-4.09% (active)
7,CCCCCCCCc1ccc(C(=O)Nc2ccc(C)c(OP(=O)(O)O)c2)cc1,42%
8,Cn1cc(-c2cc3nc(-c4cn(C)c5ncc(Br)cc45)cc(N)n3n2)c2cc(F)ccc21,-18.3% (active)
9,O=C1Nc2ccccc2/C1=C/C(=O)c1cc2ccccc2oc1=O,119%
10,c1n[nH]cc1-c1nc2ccc3cn[nH]c3c2c2c1CCCC2,85.2%
11,CN1C(=O)C(O)(CC(=O)c2cc3ccccc3oc2=O)c2ccccc21 (centres undefined),110%
12,O=C(CCl)Nc1ccc(C(=O)/C=C/c2cc3ccccc3nc2Cl)cc1,46.9% and 65.3%
13,Cc1cc(C2(c3cc(C)c(OCC(O)CNc4c(C)n(C)n(-c5ccccc5)c4=O)cc3C(C)C)OC(=O)c3ccccc32)c(C(C)C)cc1OCC(O)CNc1c(C)n(C)n(-c2ccccc2)c1=O (centres undefined),-9.82% (active)
14,Cn1cc(-c2cc(N)n3nc(-c4c[nH]c5ccccc45)cc3n2)c2cc(Br)ccc21,-74.5% (active)
15,CCC(=O)c1c2c(c3ccc4c5ccccc5ccc4n13)C(=O)c1ccccc1C2=O,117%
16,CS(=O)(=O)Nc1cc(-c2ccc3ncnc(Nc4ccc(OCc5cccnc5)c(Cl)c4)c3c2)cnc1Cl,-27.9% (active)
17,Cn1cc(-c2cc(N)n3nc(-c4c[nH]c5ccccc45)cc3n2)c2cc(Cl)ccc21,-68.5% (active)
18,COc1ccc(N=Nc2c(N)nn3c(N)c(C#N)c(-c4ccc(C)cc4)nc23)cc1,19.4%
19,COc1ccc(C(=O)/C=C/c2ccc3c(c2)OCCO3)cc1S(N)(=O)=O,94.5%
20,CCCCC[C@@H]1C/C=C(\C)[C@@H](O)C(C)(C)C(=O)[C@@H](C)/C=C(\C)[C@@H]2C[C@H](O)C[C@](O)(CC(=O)O1)O2,60.4%
21,CC(C)(C)c1ccc(OCc2nc3ccccc3n2-c2cccc(N)c2)cc1,41.6% and 106%
22,O=C1/C(=C/c2cnc(-c3ccccc3)s2)SC(=S)N1Cc1ccc2c(c1)OCO2,48.6%
23,COc1ccc(NC2=C(I)C(=O)C(C)=C(C)C2=O)cc1,31.4%
24,COc1ccc(-c2nnc3c(/C=C/c4ccc(Br)cc4)nc4ccccc4n23)cc1,35.6%
25,C[C@H]1[C@@H](CC(=O)N[C@@H](Cc2coc3ccccc23)B(O)O)O[C@@H]2OC3(C)CC[C@H]4[C@H](C)CC[C@@H]1[C@@]24O3,23.2%
26,O=C(NNC(=S)NC(=O)c1ccccc1)c1ccc(OCc2nc3ccc(Cl)cc3[nH]2)cc1,-10.8% (active)
27,CC1=C(C)C(=O)C(NCCN2CCOCC2)=C(Br)C1=O,38.7%
28,N#Cc1ccc(C(=O)NNC(=O)CSc2nc3sc4c(c3c(=O)n2-c2ccc(Cl)cc2)CCCC4)cc1,45.6%
29,CCCCCCCOc1ccc(S(=O)(=O)Nc2ccc(C)c(F)c2C(=O)O)cc1,8.57% (active)
